Screening data as filed in PubChem BioAssay.
Compounds with a hit are over-represented: about 2.3% of the library has one in this group of screens.
CF NFkB inh: inhibitors of PAF-induced NF-kB signaling, primary screen, cell-based, GFP fluorescence, uHTS. KKLEB NF-kB-GFP reporter, GFP fluorescence overnight. inhibition, % at 5 µM. 0.86% of 360,000 active;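 active = at least 50% inhibition at 5 µM, scaled per plate between neutral and stimulator controls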;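 also: PAF is a Pseudomonas aeruginosa culture filtrate used as stimulus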
iPSC survival up: enhancers of single-cell hiPSC survival, primary screen, ATPlite luminescence. 100% = ROCK inhibitor wells, 0% = DMSO. survival enhancement, % at 20 µM. 0.044% of 360,000 active. AID 602274, 2012; in the data active = survival enhancement above about 18%;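 also: cells exposed to compounds for 16 hours before the ATP read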
HIF-2a block: HIF-2a reporter inhibitors, primary screen, luminescence, 786-0 RCC cells. 786-0 RCC cells HIF-2a reporter, luciferase luminescence, overnight. inhibition, % at 18.8 µM. 0.72% of 360,000 active. AID 624352, 2012;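 active = inhibition of the luminescence signal of 40% or more relative to plate controls, in a single-dose primary screen at 18.75 µM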
LGR2 inh: inhibitors of bursicon-induced LGR2 CRE-luciferase signal, primary screen, cell-based, HEK293, CRE-luciferase reporter, bursicon stimulation; Drosophila bursicon receptor LGR2 (rickets); bursicon-stimulated, 4 h; inhibition, % at 9.99 µM; 0.35% of 380,000 active;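 active = drop in luminescence signal, shown as inhibition above about 50% in the replicate tests, limit read from the data, passing the limit was not always enough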;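 also: agonist challenge used bursicon conditioned medium at about half maximal strength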
KKLEB cytotox: cytotoxicity in KKLEB CF airway cells, primary screen, cytotoxicity control for CF NF-kB inhibitor project, cell-based, uHTS, fluorescence assay plates; KKLEB CF airway cells viability, ATPlite luminescence, overnight; hits give low values; cells stimulated with P. aeruginosa culture filtrate; activity change (cytotoxicity), % at 5 µM; 0.36% of 360,000 active;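 active = corrected activity change at or below -50% at 5 µM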
TWEAK-Fn14 inh: inhibitors of TWEAK-Fn14 signaling, primary screen, luciferase reporter cells, uHTS. AID 1159606, 2016. inhibition, % at 10 µM. 2% of 360,000 active. TWEAK-stimulated Fn14 reporter cells, luciferase luminescence, 8 h; in the data active = inhibition above about 50%
Hits are given with their value.

Results for [O-][n+]1c(/C=C/c2ccccc2)ccc2ccccc21 ?
CF NFkB inh: inactive; iPSC survival up: inactive; HIF-2a block: inactive; LGR2 inh: inactive; KKLEB cytotox: inactive; TWEAK-Fn14 inh: 66

Results for Clc1ccccc1Nc1nnc(-c2ccncc2)s1 ?
CF NFkB inh: inactive; iPSC survival up: inactive; HIF-2a block: inactive; LGR2 inh: inconclusive; KKLEB cytotox: inactive; TWEAK-Fn14 inh: 89

How did C[C@@H]1CN([C@H](C)CO)C(=O)c2cc(NC(=O)NC3CCCCC3)ccc2O[C@@H](C)CCCCO[C@@H]1CN(C)C(=O)Nc1ccc(F)cc1 do in these assays?
LGR2 inh: inactive

What do the screens show for `CN(C)c1ccc(/C=C(\Cl)c2nc3ccccc3s2)cc1`?
CF NFkB inh: inactive; iPSC survival up: inactive; HIF-2a block: inactive; KKLEB cytotox: inactive; TWEAK-Fn14 inh: 92

What do the screens show for `CCC(=O)c1ccc2c(c1)OCCO2`?
CF NFkB inh: inactive; iPSC survival up: inactive; HIF-2a block: inactive; LGR2 inh: inactive; KKLEB cytotox: inactive; TWEAK-Fn14 inh: inactive

Results for O=C(Nc1nnc(SCC(=O)N2CCCc3ccccc32)s1)c1ccccc1 ?
CF NFkB inh: inactive; iPSC survival up: inactive; HIF-2a block: inactive; KKLEB cytotox: inactive; TWEAK-Fn14 inh: inactive

How did CN1C(=O)c2cc(NC(=O)NC3CCCC3)ccc2OC[C@@H]2O[C@H](CC(=O)NC3CCC3)CC[C@H]21 do in these assays?
LGR2 inh: inactive

Results for CCOC(=O)c1ccc(Nc2ncnc3c2cnn3C)cc1 ?
CF NFkB inh: inactive; iPSC survival up: inactive; HIF-2a block: inactive; LGR2 inh: inactive; KKLEB cytotox: inactive; TWEAK-Fn14 inh: inactive

How did O=C(O)c1cccc(NC(=S)N/N=C/c2cccc(O)c2)c1 do in these assays?
CF NFkB inh: inactive; iPSC survival up: inactive; HIF-2a block: inactive; LGR2 inh: 63; KKLEB cytotox: inactive; TWEAK-Fn14 inh: inactive

What do the screens show for `O=C(N=C1c2ccccc2CN1c1ccc(F)c(F)c1)c1cccnc1`?
CF NFkB inh: inactive; iPSC survival up: inactive; HIF-2a block: inactive; LGR2 inh: inactive; KKLEB cytotox: inactive; TWEAK-Fn14 inh: 52

What do the screens show for `COc1cccc(NC(=O)c2ccc3c(c2)OCCO3)c1`?
CF NFkB inh: inactive; iPSC survival up: inactive; HIF-2a block: inactive; LGR2 inh: inactive; KKLEB cytotox: inactive; TWEAK-Fn14 inh: 57.0

What do the screens show for `C=CCN1C(=O)/C(=C\c2cc(Br)c(OCc3ccccn3)c(OC)c2)SC1=S`?
CF NFkB inh: 50; iPSC survival up: inactive; HIF-2a block: inactive; LGR2 inh: inactive; KKLEB cytotox: inactive; TWEAK-Fn14 inh: inactive

Results for CC(=O)c1ccc(NS(=O)(=O)c2cccc(C(=O)Nc3ccccc3C(=O)O)c2)cc1 ?
CF NFkB inh: inactive; iPSC survival up: inactive; HIF-2a block: inactive; LGR2 inh: inactive; KKLEB cytotox: inactive; TWEAK-Fn14 inh: 82

What do the screens show for `COc1ccc2c(c1)[nH]c1c(N3CCN(Cc4ccc5c(c4)OCO5)CC3)ncnc12`?
CF NFkB inh: inactive; iPSC survival up: inactive; HIF-2a block: inactive; KKLEB cytotox: inactive; TWEAK-Fn14 inh: 100

Results for COCCNc1nnnc2c1sc1nc(N3CCOCC3)c3c(c12)CC(C)(C)OC3 ?
CF NFkB inh: inactive; iPSC survival up: inactive; HIF-2a block: inactive; LGR2 inh: inactive; KKLEB cytotox: inactive; TWEAK-Fn14 inh: inactive

How did CCN1CCN(Cc2c(O)ccc3c2O/C(=C\C=C\c2ccccc2)C3=O)CC1 do in these assays?
CF NFkB inh: inactive; iPSC survival up: inactive; HIF-2a block: 92; LGR2 inh: inactive; KKLEB cytotox: inactive; TWEAK-Fn14 inh: inactive

What do the screens show for `COc1ccc(S(=O)(=O)Nc2ccc3c(c2)C(=O)N([C@H](C)CO)C[C@H](C)[C@H](CN(C)C(=O)NC(C)C)O3)cc1`?
LGR2 inh: inactive
